Only some compounds are listed: those with a hit (about 7.4% of all), similar ones and a draw of the others.
NIH3T3 tox: Cytotoxic Profiling in NIH 3T3 Cell Line of Diverse Libraries Using Quantitative High-Throughput Screening. NIH 3T3 viability, CellTiter-Glo ATP luminescence, 48-72 h. Potency, µM (titrated, usually from 96.7 µM), without a hit: top-dose activity change, negative = cytotoxicity, actives largely listed as inhibitors. 4.3% of 94,000 active; further: nearly all actives have a fitted effect of over 55% in size
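Viability of NIH 3T3 cells after 48 or 72 hr compound treatment at 37 °C was assessed by CellTiter-Glo, with luminescence imaged following a 10 min room-temperature step.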
HEK cytotox: Cytotoxic Profiling in HEK 293 Cell Line of Diverse Libraries Using Quantitative High-Throughput Screening | 6.6% of 94,000 active | Potency, µM (doses to about 115 µM), inactives show at the top dose activity change, negative = cytotoxicity, usual class: inhibitors | AID 1345083, 2018 | HEK 293 viability, ATP luminescence (CellTiter-Glo), 48-72 h; further: nearly all actives have a fitted effect of over 60% in size
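HEK 293 seeded at 250 cells/well receive compound via pintool. After 48 or 72 hr at 37 degree Celsius, 5% CO2 and 95% humidity, CellTiter-Glo is dispensed and luminescence read following 10 min at room temperature.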
FLuc inh: Firefly luciferase inhibition profiling of diverse chemical library using quantitative high-throughput screening; Potency, µM (highest dose often 115 µM), usual class: inhibitors; Luciferin 4-monooxygenase (Photinus pyralis), P08659; AID 1347043, 2019; purified P. pyralis luciferase, luminescence, biochemical; 2.5% of 76,000 active; further: nearly all actives have a fitted effect of over 65% in size
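Purified P. pyralis luciferase (10nM final) in 50mM Tris acetate pH 7.5, 10mM Mg acetate, 0.01% Tween-20, 0.05% BSA with 10uM D-luciferin and 10uM ATP. Compounds titrated qHTS. Luminescence imaged on CCD.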
SNCA viab count: GF-AFC viability counterscreen for inhibitors of alpha-synuclein gene (SNCA) expression; HEK-293-SNCA-luc viability, GF-AFC fluorescence, 24 h; Potency, µM (highest dose often 57.1 µM), inactives show at the top dose activity change, negative = cytotoxicity, actives largely listed as cytotoxic; 0.12% of 150,000 active; AID 1671193, 2021;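 further: 0% = DMSO-treated cells and -100% = medium-only wells without cells; nearly all actives have a fitted effect of over 30% in size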
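HEK-293-SNCA-luc cells (1500/well) plated 24 h, then exposed 24 h to a dilution series; GF-AFC added 30 min at 37C, fluorescence 405/540 nm; normalised to medium-only and DMSO wells, Hill fit.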
hNpr1 antagonist: Natriuretic polypeptide receptor (hNpr1) antagonism - Primary qHTS; Atrial natriuretic peptide receptor 1 (Homo sapiens), P16066; HEK293 hNpr1 GloSensor cGMP, ANP-stimulated luminescence; Potency, µM (titrated, usually from 46.3 µM), without a hit: at the highest dose activity change, negative = inhibition, actives largely listed as inhibitors; 1.6% of 76,000 active; calls by dose curve; further: nearly all actives have a fitted effect of over 60% in size
Target sequence (P16066 whole entry, looked up): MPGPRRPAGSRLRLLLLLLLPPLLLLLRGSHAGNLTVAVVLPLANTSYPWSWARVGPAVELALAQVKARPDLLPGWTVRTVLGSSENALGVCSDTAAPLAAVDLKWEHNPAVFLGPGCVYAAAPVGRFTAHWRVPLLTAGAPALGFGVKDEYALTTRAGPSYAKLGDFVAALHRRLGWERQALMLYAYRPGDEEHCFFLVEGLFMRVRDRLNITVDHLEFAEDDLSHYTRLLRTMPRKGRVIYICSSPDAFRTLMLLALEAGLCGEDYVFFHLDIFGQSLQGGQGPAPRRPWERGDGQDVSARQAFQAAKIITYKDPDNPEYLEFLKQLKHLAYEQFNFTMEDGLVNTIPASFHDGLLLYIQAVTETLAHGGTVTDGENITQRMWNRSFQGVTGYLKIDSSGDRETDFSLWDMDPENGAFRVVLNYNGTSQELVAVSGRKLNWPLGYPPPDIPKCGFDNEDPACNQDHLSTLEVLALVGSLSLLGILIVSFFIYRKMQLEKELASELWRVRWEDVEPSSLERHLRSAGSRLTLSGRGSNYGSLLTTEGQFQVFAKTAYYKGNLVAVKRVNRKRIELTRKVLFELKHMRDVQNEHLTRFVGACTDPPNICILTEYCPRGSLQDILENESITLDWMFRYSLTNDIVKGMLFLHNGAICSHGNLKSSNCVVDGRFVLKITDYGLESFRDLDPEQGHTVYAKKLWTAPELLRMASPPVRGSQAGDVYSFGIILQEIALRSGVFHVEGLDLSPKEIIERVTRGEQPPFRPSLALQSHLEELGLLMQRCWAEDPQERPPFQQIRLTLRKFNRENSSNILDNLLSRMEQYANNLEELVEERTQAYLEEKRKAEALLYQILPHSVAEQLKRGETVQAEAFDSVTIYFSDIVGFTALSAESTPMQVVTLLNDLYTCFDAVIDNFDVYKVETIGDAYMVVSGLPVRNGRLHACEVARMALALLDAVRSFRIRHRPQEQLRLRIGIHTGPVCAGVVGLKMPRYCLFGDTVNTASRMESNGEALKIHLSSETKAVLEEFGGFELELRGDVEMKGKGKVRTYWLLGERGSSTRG
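HEK293 cells stably expressing human Npr1 and cGMP GloSensor pGS-40F, loaded 2 h with 2% GloSensor reagent, given compound 30 min at room temperature. Luminescence read before and 20 min after 0.1 nM hNppA.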
SNCA expr inh: Primary qHTS assay for inhibitors of alpha-synuclein gene (SNCA) expression; HEK-293 SNCA-luciferase knock-in, luminescence, 24 h; Potency, µM (highest dose often 57.2 µM), without a hit: top-dose activity change, negative = inhibition, most hits filed as inhibitors; 0.17% of 140,000 active;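 further: plate controls were DMSO cells for no effect and cell-free wells for full effect; nearly all actives have a fitted effect of over 45% in size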
* hit, by the source's call; i = inactive; u = inconclusive; x = no result given; [ ] = another dose, or the depositor's remark. Unless noted, the call rests on the fitted dose curve; in most records, active means well fitted curve in the direction sought with a large enough effect; inconclusive means small, poorly fitted or top-dose-only effect, or another doubt; inactive means no such curve, though single readings can be large; an effect the other way counts as inactive or inconclusive. Unless noted, on the % scale 0 is the no-effect control and ±100 the full control effect; potency means the concentration at half of the fitted maximal effect.

SMILES	NIH3T3 tox	HEK cytotox	FLuc inh	SNCA viab count	hNpr1 antagonist	SNCA expr inh
CC(Cc1cnccn1)NC(=O)c1ccc2nc(-c3ccc(F)cc3)cn2c1 (stereo not given)	-7%	u	40µM*	1%	6%	8%
CC1=C[C@@H](CNC(C)C)[C@H](C(C)C)C[C@H]1Cc1nnc(C(C)(C)C)o1	-5%[138 µM]	-1%[172 µM]	i	1%[87.6 µM]	-3%[70.6 µM]	2%[87.6 µM]
COc1cccc(CNC(=O)[C@@]23CCCC[C@H]2N(CCc2ccccc2)C(=O)CC3)c1	u	u	i	-10%	-10%	-6%
COCCn1ccc2c(C3=CCOCC3)nc(-c3cccc(N[S+](C)(=O)[O-])c3)cc21	35µM*	u	i	11%[87.6 µM]	-3%[70.6 µM]	2%[87.6 µM]
COc1ccc(-c2cc(C(=O)NCCc3ccccc3F)c3cnn(C)c3n2)cc1	u	32µM*	x	-20%	x	-12%
COc1ccccc1-c1cccc(CN)c1	126µM*	100µM*	x	4%[87.6 µM]	x	-6%[87.6 µM]
COc1cccc(Nc2ccc3c(n2)C(C)(C(=O)NC2CCN(C)CC2)CN(C)C3)c1 (stereo not given)	u	-22%[172 µM]	i	-15%[87.6 µM]	-2%[70.6 µM]	-7%[87.6 µM]
COc1ccccc1Nc1ccnc(N2CCN(C(=O)c3cccc(Cl)c3)CC2)n1	u	u	x	-21%	x	u
COc1ccc2c(c1)CCN=C2C[C@H]1CN(C(=O)c2cccc(F)c2)CC[C@H]1CC(=O)O	-2%	-13%	i	-3%	3%	2%
NCc1ccccc1-c1ccccc1F	-10%[138 µM]	-20%[172 µM]	x	-2%[87.6 µM]	x	-13%[87.6 µM]
CCCN(C)c1nccnc1OC1CCN(C(=O)c2ccoc2)C1 (stereo not given)	-28%	u	14µM*	7%	-7%	182%
COc1ccc(C2=NOC3(CCCN(C(=O)c4ccc5c(c4)OCO5)C3)C2)cc1 (stereo not given)	u	-26%	x	-15%	x	2%
O=C(Cc1ccccc1)Nc1ccc([C@@H](O)[C@H]2COCC(=O)N2Cc2ccccc2)cc1	-18%[174 µM]	-13%[172 µM]	i	-4%[87.6 µM]	2%[70.6 µM]	u
Cc1c(Cl)cccc1-n1ncc(C(=O)N2CCc3ccccc3C2)c1C1CCN(C(=O)OC(C)(C)C)CC1	x	x	x	4%	x	22µM*
COc1ccc(NC(=O)N2CCc3c(C(=O)NC(C)C)cccc32)cc1	u	25µM*	0.28µM*	-11%	2.5µM*	3.5µM*
COc1ccccc1-c1ccc(CN2CCCCC2C(=O)NCc2ccc(C(F)(F)F)cc2)cc1 (stereo not given)	u	u	x	1%	x	-19%
O=C1NC(=NC2CCCC2)C2(CCCN(Cc3ccccc3)C2)N1c1cccnc1 (stereo not given)	25µM*	-10%	x	5%	x	5%
COc1cccc(CN2C[C@@H](F)[C@@H](OCc3nc4ncccc4[nH]3)C2)c1	u	u	i	-4%[87.6 µM]	-8%[70.6 µM]	-7%[87.6 µM]
O=C(Nc1ccc(F)cc1)c1cccn2nccc12	-15%[138 µM]	i	u	10%[87.6 µM]	-21%[70.6 µM]	35%[87.6 µM]
COc1ccccc1-c1cccc(CN2CCCC(C(=O)N3CCOCC3)C2)c1 (stereo not given)	u	u	x	1%	x	-8%
COc1cc(NC(=O)CN2C(=O)NC3(CCC(C)CC3)C2=O)cc(OC)c1 (stereo not given)	-17%	u	i	-2%	-2%	5%
CN1Cc2ncnc(NCCc3ccccc3)c2CN(C2CCC2)C1=O	u	63µM*	i	3%[87.6 µM]	0%[70.6 µM]	23%[87.6 µM]
CC1=NS(=O)(=O)N(C)C=C1C(=O)OCc1nc(-c2ccc(Cl)cc2)no1	-29%	u	u	1%	10µM*	54%
CC(C)c1noc(CN(C)C(=O)c2csc3nc(-c4ccc(F)cc4)cn23)n1	u	45µM*	i	-10%	u	-18%
Cc1ncc2c(c1CNC(=O)Cc1ccc(C(F)(F)F)cc1)CCNC2	-6%	u	i	3%	-8%	-2%
SMILES	NIH3T3 tox	HEK cytotox	FLuc inh	SNCA viab count	hNpr1 antagonist	SNCA expr inh
Cc1nn(-c2ccccn2)c(C)c1[C@@H]1C=C[C@@H](NC(=O)CSCC(=O)O)C1	u	0%[172 µM]	i	7%[87.6 µM]	2%[70.6 µM]	13%[87.6 µM]
Cc1cccc(OCCc2noc(C3CCCN3C(=O)c3n[nH]c(=O)c4ccccc34)n2)c1 (stereo not given)	u	40µM*	i	-5%	-2%	-9%
COc1ccccc1CN[C@H]1CC(C)(C)[C@@H]2C[C@@](C)(O)CC[C@]12CCC(=O)NCCc1c[nH]c2ccccc12	28µM*	28µM*	i	u	-14%	u
CC1(C)[C@H](Cc2cc(CC3CCCCC3)on2)C[C@@H]1NC(=O)c1ccccc1	56µM*	32µM*	i	u	u	u
O=C(Nc1ccc(Oc2ccccc2)cc1)O[C@@H]1CO[C@H]2[C@@H]1OC[C@@H]2NC(=O)c1ccccn1	u	u	u	u	11µM*	26%
COc1ccc(Nc2cc3c(cn2)CN(CCc2ccccc2)CCN3)cn1	50µM*	63µM*	i	u	-7%[70.6 µM]	u
C=CCn1cc2c3c(cccc31)[C@H](CC(C)C)N[C@H](C(=O)NCCN1CCOCC1)C2	u	89µM*	i	-23%[87.6 µM]	-1%[70.6 µM]	-10%[87.6 µM]
CSCCNC(=O)C1CCCN1c1nccc(Nc2ccc(C)cc2)n1 (stereo not given)	-7%	79µM*	x	-12%[12.5 µM]	x	-13%
CC(=O)Nc1ccc(CN2CCC3(CC2)CC(=O)c2ccc(Cl)cc2O3)cc1	u	50µM*	i	-8%	12%	37%
Cn1ncc2c(C(=O)NCc3ccc(F)c(F)c3)cc(C(C)(C)C)nc21	u	56µM*	x	-5%[12.5 µM]	x	u
CNC(=O)c1noc([C@@H]2CC(F)(F)CN2Cc2cn(C)nc2C)n1	-4%	i	i	9%	-2%	0%
Cc1ccc(-c2ccc(CN)cc2)c(C)c1	32µM*	32µM*	x	u	x	4%[87.6 µM]
CC(NC(=O)c1csc(N2CCN(c3ccccc3F)CC2)n1)c1ccccc1 (stereo not given)	u	45µM*	i	4%	3%	-6%
CCOC(=O)C1=CN(CC(=O)Nc2ccc(C(F)(F)F)cc2)S(=O)(=O)N=C1C	u	u	i	0%	-2%	4%
CCOC(=O)[C@H]1[C@@H](O)C(=O)N(Cc2ccccc2)C12CCN(C(=O)CC(C)(C)C)CC2	22µM*	u	x	x	x	x
